KCNQ2 inh: rat KCNQ2 potassium channel inhibitors, primary screen, cell-based, CHO-K1, FluxOR thallium flux, B-score. B-score at 10 µM. Potassium voltage-gated channel subfamily KQT member 2 (Rattus norvegicus), O88943. 1.1% of 310,000 active. 20 min; stronger effect = lower value;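 active means fluorescence ratio B-score at most minus 3 library SDs, with starting brightness B-score within 2 library SDs, cut at about -5.5 in these data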
Target sequence (O88943 whole entry, looked up): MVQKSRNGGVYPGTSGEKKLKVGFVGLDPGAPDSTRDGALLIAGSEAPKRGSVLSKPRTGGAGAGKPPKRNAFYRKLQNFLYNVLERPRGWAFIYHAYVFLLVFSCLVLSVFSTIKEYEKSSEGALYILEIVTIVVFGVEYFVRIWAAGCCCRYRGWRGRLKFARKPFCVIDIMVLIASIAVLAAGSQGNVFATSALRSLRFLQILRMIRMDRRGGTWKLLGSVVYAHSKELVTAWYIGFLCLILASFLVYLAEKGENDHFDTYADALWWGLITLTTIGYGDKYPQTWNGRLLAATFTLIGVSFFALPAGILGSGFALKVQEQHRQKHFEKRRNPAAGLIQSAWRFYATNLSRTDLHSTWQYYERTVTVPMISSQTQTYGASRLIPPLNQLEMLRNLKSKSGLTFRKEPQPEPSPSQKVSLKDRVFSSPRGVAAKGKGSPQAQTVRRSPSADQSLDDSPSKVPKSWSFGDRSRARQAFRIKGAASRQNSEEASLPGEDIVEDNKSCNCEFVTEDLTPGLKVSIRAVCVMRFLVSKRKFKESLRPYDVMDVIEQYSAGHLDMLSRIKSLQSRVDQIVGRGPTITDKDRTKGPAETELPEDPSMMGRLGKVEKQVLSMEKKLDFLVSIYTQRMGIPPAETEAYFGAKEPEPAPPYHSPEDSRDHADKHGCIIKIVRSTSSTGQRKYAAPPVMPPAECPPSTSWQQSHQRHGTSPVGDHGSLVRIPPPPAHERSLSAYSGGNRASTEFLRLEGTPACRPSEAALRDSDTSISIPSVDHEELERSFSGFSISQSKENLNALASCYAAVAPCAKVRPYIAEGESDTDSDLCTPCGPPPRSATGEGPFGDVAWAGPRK
KCNQ2 enhance: potentiators of rat KCNQ2 potassium channel. CHO-K1 KCNQ2, FluxOR thallium flux fluorescence; stronger effect = higher value. 0.54% of 310,000 active. AID 2239, 2010. B-score at 10 µM;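 active means fluorescence ratio B-score at least 3 SD of library B-scores, with initial fluorescence B-score within 3 of them, cut at about 5.3 in these data; same plate scores as AID 2156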;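 further: B-score of peak minus minimum over baseline fluorescence ratio after K+ and Tl+ stimulus; positive B-score means potentiation of KCNQ2 with more thallium influx and brighter signal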
KCNQ2 inh conf: rat KCNQ2 potassium channel inhibitors, confirmation, cell-based, thallium flux | shares compounds with KCNQ2 inh | KCNQ2-expressing cells, inhibition; stronger effect = lower value | activity change, negative = inhibition, % at 10 µM | 57% of 1,000 active
KCNQ1 spec: human KCNQ1 channel inhibition, counter-screen for KCNQ2 inhibitor project, cell-based, FluxOR thallium flux | activity change, negative = inhibition, % at 10 µM | 15% of 1,000 active | KCNQ1-expressing cells, FluxOR thallium flux fluorescence; stronger effect = lower value | shares compounds with KCNQ2 inh;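 active means activity change at least 3 SD of negative controls below their mean in both duplicate wells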;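 further: CHO cells stably transfected with KCNQ1 and depolarized by potassium stimulus; peak minus minimum fluorescence over baseline after thallium addition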
CHO Tl ctr: thallium flux change in parental CHO cells, counter-screen for KCNQ2 inhibitor project; shares compounds with KCNQ2 inh; stronger effect = lower value; activity change, % at 10 µM; 14% of 1,000 active; AID 493029, 2011
KCNQ2 patch conf: rat KCNQ2 channel inhibitors, confirmation, cell-based, automated patch clamp, single concentration; shares compounds with KCNQ2 inh; KCNQ2-expressing cells, automated patch clamp current; calls only at 10 µM; 49% of 550 active; AID 588531, 2011
Each line names hits and unclear results; the compound was inactive in the other large screens (follow-up assays come after a bar, where shown). A selection: hits, their analogues and other compounds. The true share with any hit is near 1.6%. Unless noted, how the calls were made is not given here.

COc1ccc(CCN(C)C(=O)c2cc(-c3ccc(C)cc3)nc3ccccc23)cc1OC	KCNQ2 inh -6.7 | KCNQ2 inh conf -45% | KCNQ1 spec -46% | CHO Tl ctr -42% | KCNQ2 patch conf active
Cc1ccc2oc(=O)n(Cc3ccccc3)c2c1	none
COc1ccc(CCNC(=O)c2cc(-c3ccco3)nc3ccccc23)cc1	KCNQ2 inh -8.2 | KCNQ2 inh conf -27% | KCNQ1 spec inactive | CHO Tl ctr inactive | KCNQ2 patch conf active
COc1cc(C(=O)NC(=S)Nc2ccc3c(c2)C(=O)N(C)C3=O)cc(OC)c1OC	none (no result: KCNQ2 enhance)
COCCN(Cc1ccccc1)C(=O)c1cc(-c2ccc(OC)c(OC)c2)nc2ccccc12	KCNQ2 inh -8.9 | KCNQ2 inh conf -30% | KCNQ1 spec inactive | CHO Tl ctr inactive | KCNQ2 patch conf active
CO/N=C/c1ccc(Sc2ccc(C)cc2)c([N+](=O)[O-])c1	none
Cc1ccc(C(=O)COc2cc(O)c3c(=O)cc(-c4ccccc4)oc3c2)cc1	none (no result: KCNQ2 enhance)
Oc1ccc(-c2nc3ccc4ccccc4c3c3c2CCC3)cc1O	none
O=C(CCN1CCOCC1)c1ccc2c(c1)OCCO2	KCNQ2 inh -7.41 | KCNQ2 inh conf inactive | KCNQ1 spec inactive | CHO Tl ctr inactive
COc1ccc(C(=O)CCN2CCN(c3ccc(OC)cc3)CC2)cc1	none (no result: KCNQ2 enhance)
COc1ccc(Cl)cc1C(=O)Nc1ccccc1N1CCN(C)CC1	none (no result: KCNQ2 enhance)
O=C(NNC(=O)c1cc(-c2cccnc2)nc2ccccc12)Nc1ccc(Cl)cc1	KCNQ2 inh -9.8 | KCNQ2 inh conf -27% | KCNQ1 spec inactive | CHO Tl ctr inactive | KCNQ2 patch conf inactive
COc1ccc(Cl)cc1C(=O)Nc1ccccc1N1CCCCC1	KCNQ2 inh -7.53 | KCNQ2 inh conf -31.5% | KCNQ1 spec inactive | CHO Tl ctr inactive | KCNQ2 patch conf inactive
COc1cc(/C=N/NC(=O)c2ccc(O)cc2)ccc1OCC(=O)N1CC(C)OC(C)C1 (stereo not given)	none (no result: KCNQ2 enhance)
O=C(O)COc1ccccc1/C=C1\SC(=S)N(c2cccnc2)C1=O	none (no result: KCNQ2 enhance)
Cc1ccc(OCCCCN(C)Cc2ccccc2)c(Br)c1	none (no result: KCNQ2 enhance)
CCOC(=O)c1c(-c2cccs2)csc1NC(=O)CN1CC(C)OC(C)C1 (stereo not given)	KCNQ2 inh -8.07 | KCNQ2 inh conf -19.0% | KCNQ1 spec inactive | CHO Tl ctr inactive | KCNQ2 patch conf inactive
O=C(COc1ccc2ccccc2c1)N1c2ccccc2Sc2ccccc21	KCNQ2 inh -8.87 | KCNQ2 inh conf -27.5% | KCNQ1 spec inactive | CHO Tl ctr inactive | KCNQ2 patch conf inactive
CCOC(=O)N1CCC(n2c(SCC(=O)NCc3ccccc3)nc3ccccc3c2=O)CC1	none (no result: KCNQ2 enhance)
O=C(c1cnn2c(-c3ccccc3)cc(-c3ccccc3)nc12)N1CCN(Cc2ccccc2)CC1	KCNQ2 inh -8.9 | KCNQ2 inh conf -28% | KCNQ1 spec inactive | CHO Tl ctr inactive | KCNQ2 patch conf inactive
CCn1cnc2cc(NCc3nc4ccccc4n3C)ccc21	none (no result: KCNQ2 enhance)
COc1cc(CNCc2cccc3ccccc23)cc(OC)c1	none (no result: KCNQ2 enhance)
COc1ccc(-c2nc(CSCC(=O)NC3CCCc4ccccc43)c(C)o2)cc1OC (stereo not given)	KCNQ2 inh -10 | KCNQ2 inh conf inactive | KCNQ1 spec inactive | CHO Tl ctr inactive
COc1ccc(CN(C(=O)c2ccco2)c2ccc(C)c(C)c2)cc1	KCNQ2 inh -6.7 | KCNQ2 inh conf inactive | KCNQ1 spec inactive | CHO Tl ctr inactive
N#Cc1ccc(-c2nc3ccccc3c(=O)n2O)cc1	none
COc1ccc(S(=O)(=O)NCc2csc(-c3cccnc3)n2)cc1	none
O=C(NCc1cccs1)C12CC3CC(CC(C3)C1)C2	none
O=C(NCCn1cc(SCc2ccccc2)c2ccccc21)c1ccccc1F	KCNQ2 inh -8.2 | KCNQ2 inh conf inactive | KCNQ1 spec inactive | CHO Tl ctr inactive
Cc1ccccc1/C=C1\CCCc2ccccc2C1=O	none (no result: KCNQ2 enhance)
C/C(=N\Nc1ccc(C(=O)O)cc1)c1ccc(S(=O)(=O)NCc2ccco2)cc1	none
Cc1ccc(C(=O)N2CCC3(CC2)Oc2ccc(Cl)cc2C(=O)C32CC(c3cccnc3)=NO2)s1 (stereo not given)	none (no result: KCNQ2 enhance)
COc1cc(-c2cc(C(=O)N(C)Cc3ccccc3)c3ccccc3n2)cc(OC)c1OC	KCNQ2 inh -7.2 | KCNQ2 inh conf -28% | KCNQ1 spec inactive | CHO Tl ctr inactive | KCNQ2 patch conf active
O=C1C(=O)N(Cc2cccnc2)C(c2cccc([N+](=O)[O-])c2)/C1=C(/O)c1ccc2c(c1)OCO2 (stereo not given)	none (no result: KCNQ2 enhance)
O=C(NCc1ccco1)c1ccc(-c2ccccc2Cl)o1	KCNQ2 inh -7.11 | KCNQ2 inh conf inactive | KCNQ1 spec inactive | CHO Tl ctr inactive
COc1ccc(CNc2ncc(-c3ccccc3)n2C)c(OC)c1OC	none
CC1CN(c2ccc([N+](=O)[O-])c(NCCOc3ccccc3)c2)CC(C)N1 (stereo not given)	none (no result: KCNQ2 enhance)
C/C=C\C(=O)Nc1cccc(C2=NOC3(C2)C[C@H](C(N)=O)N(C(=O)Cc2ccc([N+](=O)[O-])cc2)C3)c1 (stereo not given in full)	none
CCC(=O)c1cn(CC(=O)NCc2cccnc2)c2ccccc12	none (no result: KCNQ2 enhance)
CCN(CC(=O)Nc1cc(Cl)ccc1C)C(=O)CCS(=O)(=O)c1ccc(C)cc1	none (no result: KCNQ2 enhance)
CCN1C(=O)[C@@H]2C(C(=O)c3cnccn3)=NN[C@@H]2C1=O	none (no result: KCNQ2 enhance)
COc1ccc(-c2cc(=O)oc3c(O)c(O)ccc23)cc1	none
CSc1nc(=S)n(-c2ccc([N+](=O)[O-])cc2)c(C)c1C(C)=O	none
CCC(=O)N1c2ccccc2NC2=C(C(=O)CC(C)(C)C2)C1c1ccc(O)c(OC)c1 (stereo not given)	none (no result: KCNQ2 enhance)
c1ccc(-c2nc3cccnc3nc2-c2ccccc2)cc1	none (no result: KCNQ2 enhance)
Cc1cc(C)c(NC(=O)/C(=C/c2ccccc2)c2ccccc2)c(C)c1	KCNQ2 inh -7.5 | KCNQ2 inh conf inactive | KCNQ1 spec inactive | CHO Tl ctr inactive
O[C@@H](CNC[C@H](O)c1ccccc1)c1ccccc1	none (no result: KCNQ2 enhance)
CC(NC1CCCC1)c1ccccc1 (stereo not given)	none
O=C(CCN1CCOCC1)c1ccc(Cl)cc1	none (no result: KCNQ2 enhance)
O=c1c2ccccc2c(C=NC2CCS(=O)(=O)C2)c(O)n1-c1ccccc1 (stereo not given)	none
NS(=O)(=O)c1cccc(NC(=O)COC(=O)CCc2ccccc2)c1	none
O=C(CCN1CCN(c2ccccc2)CC1)c1ccc(Br)cc1	KCNQ2 inh -8.2 | KCNQ2 inh conf -22% | KCNQ1 spec inactive | CHO Tl ctr inactive | KCNQ2 patch conf inactive
Cc1ccc(C)c(N2CCN(C(=O)Cn3cccc3)CC2)c1	none
COc1ccccc1N1CCN(C2CCCN(C(=O)c3ccccn3)C2)CC1 (stereo not given)	none (no result: KCNQ2 enhance)
CCOC(=O)c1c(-c2cccs2)csc1NC(=O)CCCC(=O)O	none
CCOC(=O)Cn1nnc2c(sc3nc4c(c(-c5ccccc5)c32)CCC4)c1=O	none (no result: KCNQ2 enhance)

Assay outcomes (PubChem BioAssay)
